Measured values as given in the supplement of paper PMC11219838.

Key:
Conditions in all cases: 60 µM; 5 days; temperature: 20 °C
[1] = test system: Meloidogyne hapla J2; test: proportion of mobile M. hapla J2 relative to DMSO control (fraction of DMSO control); higher = more viable, less nematicidal, active = 0.7 or less
Outline: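 About 25 M. hapla J2 were added per 96-well well in distilled water, and compound was pinned to 60 µM final (0.6% v/v DMSO). Sealed plates were shaken at 200 rpm for 5 days at 20 °C, then 2 µL 1 M NaOH was added before microscopic mobility scoring. Mobility was divided by the mean of eight DMSO wells on the same plate, and two biological replicates were averaged.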

[2] = test system: Caenorhabditis elegans dauer (daf-2(e1370)); test: proportion of mobile C. elegans dauer larvae relative to DMSO control (fraction of DMSO control); higher = more viable, less nematicidal, active = 0.63 or less; extreme values may be limits of the assay
Outline: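 Synchronized C. elegans daf-2(e1370) larvae were held at 25 °C for 48 h on MYOB plates with E. coli OP50 to form dauers, and about 20 dauers were added per 96-well well in liquid NGM. Compound was pinned to 60 µM final (0.6% v/v DMSO), and sealed plates were shaken at 200 rpm for 5 days at 20 °C. The proportion of mobile worms was scored under a dissection microscope relative to DMSO controls and averaged over two biological replicates.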

[3] = test system: Ditylenchus dipsaci; test: proportion of mobile D. dipsaci (mixed stage) relative to DMSO control (fraction of DMSO control); higher = more viable, less nematicidal, active = 0.86 or less; extreme values may be limits of the assay
Outline: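 D. dipsaci were grown on pea plants in Gamborg B-5 agar and extracted through a filter funnel into water, and about 20 worms were added per 96-well well in distilled water. Compound was pinned to 60 µM final (0.6% v/v DMSO), and sealed plates were shaken at 200 rpm for 5 days at 20 °C. After 2 µL 1 M NaOH was added, mobile worms were scored microscopically. Mobility was expressed relative to DMSO controls and averaged over two biological replicates.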

O=C(CSc1nnc(-c2cccc(Cl)c2)o1)NC1CCCCC1
inactive: proportion of mobile M. hapla J2 [1] 0.874 | proportion of mobile C. elegans dauer larvae [2] 1 | proportion of mobile D. dipsaci [3] 1

Cc1ccc(-c2nc(-c3ccccc3)no2)cc1Cl
inactive: proportion of mobile M. hapla J2 [1] 0.996 | proportion of mobile C. elegans dauer larvae [2] 1 | proportion of mobile D. dipsaci [3] 1

COc1ccccc1NC(=O)CSc1nnc(-c2ccc(Cl)cc2)o1
inactive: proportion of mobile M. hapla J2 [1] 0.902 | proportion of mobile C. elegans dauer larvae [2] 1 | proportion of mobile D. dipsaci [3] 1

Clc1ccccc1CSc1nnc(-c2ccncc2)o1
inactive: proportion of mobile M. hapla J2 [1] 0.974 | proportion of mobile C. elegans dauer larvae [2] 1 | proportion of mobile D. dipsaci [3] 1

Cc1ccc(-c2nnc(SCc3ccc(Br)cc3)o2)cc1
inactive: proportion of mobile M. hapla J2 [1] 0.923 | proportion of mobile C. elegans dauer larvae [2] 1 | proportion of mobile D. dipsaci [3] 1

Clc1ccc(OCc2nc(-c3ccc(Br)o3)no2)cc1
inactive: proportion of mobile M. hapla J2 [1] 0.945 | proportion of mobile C. elegans dauer larvae [2] 1 | proportion of mobile D. dipsaci [3] 1

COc1nc(-c2ccc(C)cc2)ccc1-c1noc(-c2cccc(C)c2)n1
inactive: proportion of mobile M. hapla J2 [1] 0.949 | proportion of mobile C. elegans dauer larvae [2] 1 | proportion of mobile D. dipsaci [3] 1

COc1ccc(Cl)cc1NC(=O)CSc1nnc(-c2ccc(Br)cc2)o1
inactive: proportion of mobile M. hapla J2 [1] 1.03 | proportion of mobile C. elegans dauer larvae [2] 1 | proportion of mobile D. dipsaci [3] 1

O=C(CSc1nnc(-c2ccco2)o1)Nc1cccc(Cl)c1Cl
inactive: proportion of mobile M. hapla J2 [1] 0.866 | proportion of mobile C. elegans dauer larvae [2] 1 | proportion of mobile D. dipsaci [3] 1

COc1ccccc1OCc1nc(-c2ccccc2)no1
inactive: proportion of mobile M. hapla J2 [1] 0.973 | proportion of mobile C. elegans dauer larvae [2] 1 | proportion of mobile D. dipsaci [3] 1

CCc1ccc(OCc2nc(-c3ccc(C)cc3)no2)cc1
inactive: proportion of mobile M. hapla J2 [1] 1.04 | proportion of mobile C. elegans dauer larvae [2] 1 | proportion of mobile D. dipsaci [3] 1

O=C(Nc1ccccc1-c1nc(-c2cccnc2)no1)c1ccccc1Cl
inactive: proportion of mobile M. hapla J2 [1] 0.983 | proportion of mobile C. elegans dauer larvae [2] 1 | proportion of mobile D. dipsaci [3] 1
